An excerpt weighted towards active compounds, which were near 21% of everything screened.
Pf growth 96h: inhibits malaria parasite growth, 96 h. P. falciparum luciferase reporter growth, 96 h. Potency, µM (highest dose often 28.7 µM), hits mostly inhibitors. AID 504834. hit rate 6.9% among 320,000
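Plates of compound plus infected erythrocytes (2% hematocrit, 0.05% parasitemia final) incubate 96 hours, 37 C, 5% CO2. Detection reagent added; reduced luminescence from the parasites' luciferase reporter flags inhibition.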
NS1 inh: blocks influenza NS1 protein function | hit rate 0.4% among 270,000 | Potency, µM (top dose mostly 46.1 µM); calls by dose curve; also: actives are rising curves; nearly all actives have a fitted effect of over 50% in size
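In this qHTS, NS1 from influenza A is expressed in budding yeast, where it slows growth. Cells are switched from glucose to 2% galactose medium (pH 6.0, -URA), treated with compound, and growth recovery is read at OD600.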
Cycloheximide cs: affects cycloheximide protein synthesis inhibition readout, counter-screen | max response, % | hit rate 12% among 300,000 | cell reporter, cycloheximide protein synthesis inhibition counterscreen | AID 2314; in the data active = max response mostly above about 13%, no sharp cut-off; inactive = mostly below about 14%; also: read at 38.3 µM for the half of the compounds with a filed dose
Sm TGR block: inhibitors of Schistosoma mansoni thioredoxin glutathione reductase. Q962Y6. purified TGR, DTNB reduction, TNB absorbance 405 nm. Potency, µM (titrated, usually from 114 µM), usual class: inhibitors. hit rate 3% among 360,000. AID 485364; also: nearly all actives have a fitted effect of over 60% in size
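TGR 20 nM + NADPH 100 uM (dispensed conc.), cpd preinc 15 min RT; start with NADPH (500 uM addition) then DTNB (15 mM addition). Kinetic TNB absorbance, 405 nm filter. Four-parameter Hill fit across titration.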
Shiga toxin inh: blocks Shiga toxin action in Vero cells. Vero cells, Shiga toxin protein synthesis inhibition reporter. inhibition, % at 38.7 µM. hit rate 9.2% among 290,000. AID 2315; in the data active = inhibition mostly above about 28%, no sharp cut-off; inactive = mostly below about 43%
Pf growth 48h: inhibits P. falciparum growth in the first generation, 48 h; P. falciparum luciferase growth in erythrocytes, 48 h; Potency, µM (doses to about 28.7 µM), hits mostly inhibitors; hit rate 5.9% among 310,000; AID 504832
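Luciferase-expressing P. falciparum in infected erythrocytes (2% hematocrit, 0.1% parasitemia final) in RPMI 1640/0.5% Albumax were exposed to compound for 48 hours at 37 C, 5% CO2; growth read as luminescence.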
Of the large screens only hits and unclear results are named; the others gave an inactive call. Unless noted, calls follow the shape of the dose curve; as a rule, active = well fitted curve in the direction sought with a large enough effect; inconclusive = small, poorly fitted or top-dose-only effect, or another doubt; inactive = no such curve, though single readings can be large; an effect the other way counts as inactive or inconclusive.

CC1CCN(C(c2cccs2)c2nnnn2Cc2ccccc2)CC1 (stereo unspecified)	Pf growth 96h 2.6µM (no result: Pf growth 48h)
C=CCCC(=O)N(C)CCO	none (no result: NS1 inh, Cycloheximide cs, Shiga toxin inh)
CCOc1ccc(S(=O)(=O)N2CCCCC2)cc1NC(=O)c1c(CC)noc1C	Pf growth 48h inconclusive (no result: NS1 inh, Cycloheximide cs, Shiga toxin inh)
COc1ccccc1CNC(=O)c1cnn(-c2ccc(F)cc2F)c1C1CCN(C(=O)OC(C)(C)C)CC1	none (no result: Pf growth 96h, NS1 inh, Cycloheximide cs, Shiga toxin inh, Pf growth 48h)
Cc1cccc(OCc2cc(-c3ccccc3)no2)c1C	Cycloheximide cs 47.8, Shiga toxin inh 85.7 (no result: Pf growth 48h)
Cc1csc(N2CCN(c3cc4c(cc3Cl)nc(-c3ccncc3)n4CCCN3CCCC3)CC2)n1	Pf growth 96h 3.7µM, Pf growth 48h inconclusive
Cc1cccc(C(=O)Nc2sc(-c3ccccc3)cc2C(=O)O)c1	Cycloheximide cs 46.1, Shiga toxin inh 127.4
COc1ccc(-c2nc(CN3CCN(C(=O)c4ccco4)CC3)c(C)o2)cc1OC	Sm TGR block 28µM, Pf growth 48h inconclusive
O=C(N/N=C/c1ccc(-n2ccnc2)cc1)c1cccs1	Cycloheximide cs 45, Shiga toxin inh 85
c1ccc(-c2ccc(OCCOCCn3cncn3)cc2)cc1	Cycloheximide cs 35, Shiga toxin inh 57
Cn1nccc1C(=O)NC(=S)Nc1sc2c(c1C#N)CCCCC2	none
Cc1cn2c(=O)c(S(=O)(=O)NC(C)c3ccccc3)c(C)nc2s1 (stereo unspecified)	none (no result: Pf growth 96h, NS1 inh, Cycloheximide cs, Shiga toxin inh, Pf growth 48h)
CCc1ccc(C(=O)c2cn(Cc3ccc(F)cc3)c3cc(OC)c(OC)cc3c2=O)cc1	none (no result: Pf growth 96h, NS1 inh, Cycloheximide cs, Shiga toxin inh, Pf growth 48h)
O=C(O)CCCCCCCCCC(=O)c1cccs1	Pf growth 96h inconclusive
CSc1ncnc2c1ncn2[C@@H]1O[C@@H](CO)[C@H](O)O[C@@H]1O	none (no result: Pf growth 96h, Cycloheximide cs, Sm TGR block, Shiga toxin inh, Pf growth 48h)
CCOc1ccc(CNC(=O)C2CCN(C(=O)N3CC(CC)Oc4ccccc43)CC2)cc1 (stereo unspecified)	none (no result: Pf growth 96h, NS1 inh, Cycloheximide cs, Shiga toxin inh, Pf growth 48h)
Cc1ccc(C)n1-c1ccc2c(c1)COC2=O	Sm TGR block 11µM, Pf growth 48h inconclusive
CC(C)(C)C(=O)Nc1sc(-c2ccccc2)cc1C(=O)O	Cycloheximide cs 41.3, Shiga toxin inh 111.9
Cn1c(CN2CCCC2)nc2cc(NC(=O)c3cccs3)ccc21	Cycloheximide cs 35, Shiga toxin inh 65
Cc1cccc(N=C2NC(=O)/C(=C/C=C/c3ccco3)S2)c1	Pf growth 96h inconclusive, Sm TGR block 40µM
C/C(=C\c1ccccc1)CN1CCN(Cc2ccc(C)o2)C(CCO)C1 (stereo unspecified)	Pf growth 96h 2.1µM, Pf growth 48h inconclusive
CCOC(=O)C1=C(Nc2ccc(OC)cc2)OCC1=O	Pf growth 96h inconclusive, Pf growth 48h inconclusive
Cc1ccc(N2C(=O)[C@@H]3[C@H](C2=O)C2CCCN2[C@@H]3C(=O)c2ccccc2)cc1 (stereo partly specified)	Pf growth 96h inconclusive, Sm TGR block 32µM, Pf growth 48h 12µM
COc1ccc(/C(N)=N/OC(=O)c2ccc(Br)o2)cc1	Shiga toxin inh 84
COC(=O)c1c(NC(=O)c2nn(C)cc2Cl)sc2c1CCCC2	Pf growth 96h inconclusive
CC(=O)NC12CC3CC(C1)CC(C(=O)Oc1ccc(N(C)S(=O)(=O)c4cc(C)ccc4C)cc1)(C3)C2	Pf growth 96h 13µM, Pf growth 48h inconclusive (no result: NS1 inh, Cycloheximide cs, Shiga toxin inh)
Cc1ccc(Cl)cc1N1CCN(C(=O)c2ccc(CN3CCOCC3)cc2)CC1	Pf growth 48h inconclusive
CCOc1ccc(NC(=O)[C@@H]2CCC(=O)N2C2OC(=O)c3ccccc32)cc1 (stereo partly specified)	none
COc1ccc(CCNC(=O)C2(c3ccccc3)CC2)cc1	none
COc1ccccc1CC(NC(C)=O)C(=O)NC1CCN(C(=O)c2ccc([N+](=O)[O-])cc2)CC1 (stereo unspecified)	Pf growth 96h 6.6µM
C=CCn1c(C)cc(C(=O)COC(=O)/C=C/c2cccc(OC)c2)c1C	Cycloheximide cs 27 (no result: NS1 inh)
O=C(NC1CCCCC1)C(c1ccccc1)N(Cc1ccc2c(c1)OCO2)C(=O)c1cnsn1 (stereo unspecified)	Pf growth 48h 9.3µM
CCN(C(=O)CCS(=O)(=O)c1cc2c(cc1Cl)NC(=O)CO2)c1ccccc1	none
O=c1c2c3c(sc2n2cnnc2n1-c1ccccc1)N(Cc1ccccc1)CCC3	Pf growth 96h 4.15µM, Sm TGR block 25.1µM, Pf growth 48h inconclusive
CCCN1C2=NCCCN2c2ccccc21	Pf growth 96h inconclusive
CC(C)(C)OC(=O)[C@H](Cc1ccccc1)NC(=O)c1nc[nH]c1C(=O)NC1CCN(C(=O)OC(C)(C)C)CC1	Pf growth 96h 3.3µM, Pf growth 48h 4.7µM
Cc1onc(-c2ccccc2)c1C(=O)N/N=C/c1ccc(O)c([N+](=O)[O-])c1	Pf growth 96h inconclusive
NC(=S)NNC(=O)c1ccccc1Cl	none
CCOC(=O)C(C)N1C(=O)S/C(=C/c2cc(C)n(-c3ccccn3)c2C)C1=O (stereo unspecified)	Cycloheximide cs 31, Shiga toxin inh 114 (no result: Pf growth 96h)
CC(C)(C)NC(=O)c1cccc(NC(=O)c2ccc3c(c2)C(=O)N(C(C)(C)C)C3=O)c1	none
O=C(O)[C@@H]1CS[C@@]2(CCCN(Cc3ccccc3)C2)N1	none (no result: Pf growth 96h, Cycloheximide cs, Sm TGR block, Shiga toxin inh, Pf growth 48h)
Cc1nc(Nc2cccc(F)c2)c2oc3ccccc3c2n1	Cycloheximide cs 28, Shiga toxin inh 97
NC(=O)C1=C[C@H](C2CCCCC2)C[C@H](OCc2ccc(CO)cc2)O1	Cycloheximide cs 49.9, Shiga toxin inh 63.2
O=S(=O)(NCCc1ccccn1)c1ccc(OC(F)(F)F)cc1	none
Cc1ccccc1/C=N/Nc1ccnc2cc(Cl)ccc12	Pf growth 96h 0.83µM, Pf growth 48h 0.83µM
CC1CCc2sc(C(=O)Nc3ccc(C(N)=O)cc3)cc2C1 (stereo unspecified)	Cycloheximide cs 32
Cc1c(C(=O)Nc2ccc(F)cc2)sc2nc[nH]c(=O)c12	none (no result: Pf growth 96h, NS1 inh, Cycloheximide cs, Shiga toxin inh, Pf growth 48h)
Cc1cccc(C)c1NC(=O)c1sc(Cl)nc1C	none
COc1cccc(NC(=O)c2cc3ccccc3cc2OC)c1	Pf growth 96h inconclusive, Cycloheximide cs 55, Shiga toxin inh 108
Cc1cc2c(c(C)c1Cl)C(c1ccc3c(c1)OCO3)CC(c1ccccc1)O2 (stereo unspecified)	none (no result: Pf growth 96h, NS1 inh, Sm TGR block, Pf growth 48h)
Cc1ccccc1OCC(=O)NCC(c1cccs1)N1CCOCC1 (stereo unspecified)	none (no result: NS1 inh, Cycloheximide cs, Shiga toxin inh)
CCC1CCCCN1C(=O)c1ccc2nc(Cc3ccc(OC)cc3)oc2c1 (stereo unspecified)	Cycloheximide cs 35, Shiga toxin inh 77, Pf growth 48h inconclusive
CCCCOc1nc(N2CCOCC2)nc(C)c1[N+](=O)[O-]	none
N=C1[C@@H](O)[C@]2(I)c3ccccc3N3C(=N)[C@H](O)[C@@H]4c5ccccc5N1[C@@H]4[C@@H]32	none (no result: Pf growth 96h, Cycloheximide cs, Sm TGR block, Shiga toxin inh, Pf growth 48h)

Source: PubChem
